Read-out in experiment [1]: Protein phosphatase 2A (PPP2R4), PTPA (gene 5524)
Description: LTEA_HepaRG_PPP2R4: Life Technologies and Expression Analysis (LTEA) Assay for Protein phosphatase 2A (PPP2R4) using HepaRG (AID 2283522). Particulars: mRNA level, 48 h; actives raise or lower the signal. In short, it runs like this: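 HepaRG, 48 h exposure, 8-pt half-log series from 100 uM, 0.5% DMSO vehicle, duplicates. Readout: PPP2R4 mRNA, Fluidigm qRT-PCR, housekeeping-normalized. Bidirectional curve fit vs DMSO baseline.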

Read-out in experiment [2]: Phosphatase and tensin (PTEN), PTEN (gene 5728)
Briefly: LTEA_HepaRG_PTEN: Life Technologies and Expression Analysis (LTEA) Assay for Phosphatase and tensin (PTEN) using HepaRG (AID 2283523). Particulars: mRNA level, 48 h; actives raise or lower the signal. In short, it runs like this: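 Expression of PTEN is quantified in the human liver line HepaRG following two days of dosing (top concentration 100 uM, half-log dilutions, 0.5% DMSO). Values derive from bidirectional curve fitting relative to DMSO controls.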

Read-out in experiment [3]: solute carrier (SLC22A1), SLC22A1 (gene 6580)
Briefly: LTEA_HepaRG_SLC22A1: Life Technologies and Expression Analysis (LTEA) Assay for solute carrier (SLC22A1) using HepaRG (AID 2283524). The note with it: mRNA level, 48 h; actives raise or lower the signal. In short, it runs like this:
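Transcript induction or suppression of SLC22A1 in human HepaRG cultures is scored after 48 h chemical treatment, with DMSO (0.5%) as baseline for bidirectional fitting. Concentrations span eight half-log points topping at 100 uM.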

Read-out in experiment [4]: Pyruvate Dehydrogenase Kinase 4 (PDK4), PDK4 (gene 5166)
Briefly: LTEA_HepaRG_PDK4: Life Technologies and Expression Analysis (LTEA) Assay for Pyruvate Dehydrogenase Kinase 4 (PDK4) using HepaRG (AID 2283525). The note with it: mRNA level, 48 h; actives raise or lower the signal. The procedure, abridged:
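Eight-point, half-log concentration series (max 100 uM, 0.5% DMSO) applied to differentiated HepaRG cells for 48 h in duplicate. Endpoint: PDK4 mRNA induction or repression by qRT-PCR against DMSO baseline.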

Read-out in experiment [5]: NAD(P)H dehydrogenase [quinone] 1 (NQO1), NQO1 (gene 1728)
Briefly: LTEA_HepaRG_NQO1: Life Technologies and Expression Analysis (LTEA) Assay for NAD(P)H dehydrogenase [quinone] 1 (NQO1) using HepaRG (AID 2283526). The note with it: mRNA level, 48 h; actives raise or lower the signal. In short, it runs like this:
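qRT-PCR read-out (Fluidigm TaqMan), normalized to three housekeeping genes, after 48 h chemical exposure of HepaRG cells. Concentrations: eight points, top 100 uM, half-log steps, 0.5% DMSO vehicle. Gain or loss of signal fitted relative to DMSO.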

Read-out in experiment [6]: Nuclear factor erythroid 2-related factor 2 (Homo sapiens) (UniProt Q16236)
Description: LTEA_HepaRG_NFE2L2: Life Technologies and Expression Analysis (LTEA) Assay for Nuclear factor erythroid 2-related factor 2 (NFE2L2) Transcription Factor using HepaRG (AID 2283527).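 Note: TaqMan qRT-PCR transcript level normalised to ACTB GAPDH and POLR2A housekeeping genes.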 The note with it: mRNA level, 48 h; actives raise or lower the signal. The procedure, abridged: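 Human liver HepaRG line treated in duplicate for 48 h with an eight-point series topping at 100 uM. Gene expression of NFE2L2 by qRT-PCR, bidirectionally fitted against the vehicle control.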

Read-out in experiment [7]: succinate dehydrogenase complex iron sulfur subunit B (SDHB), SDHB (gene 6390)
Description: LTEA_HepaRG_SDHB: Life Technologies and Expression Analysis (LTEA) Assay for succinate dehydrogenase complex iron sulfur subunit B (SDHB) using HepaRG (AID 2283528). Particulars: mRNA level, 48 h; actives raise or lower the signal. The procedure, abridged: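 HepaRG, 48 h exposure, 8-pt half-log series from 100 uM in 0.5% DMSO, duplicates. Readout: SDHB mRNA by Fluidigm qRT-PCR vs housekeeping genes; bidirectional fit relative to DMSO.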

Read-out in experiment [8]: Signal transducer and activator of transcription 3 (Homo sapiens) (UniProt P40763)
Briefly: LTEA_HepaRG_STAT3: Life Technologies and Expression Analysis (LTEA) Assay for Signal transducer and activator of transcription (STAT3) using HepaRG (AID 2283529). The note with it: mRNA level, 48 h; actives raise or lower the signal. The procedure, abridged: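 In this transcriptional endpoint, HepaRG cultures receive test chemicals at up to 100 uM for 48 h, tested in duplicate. STAT3 mRNA is normalized to ACTB, GAPDH and POLR2A.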

Read-out in experiment [9]: solute carrier (SLCO1B1), SLCO1B1 (gene 10599)
Description: LTEA_HepaRG_SLCO1B1: Life Technologies and Expression Analysis (LTEA) Assay for solute carrier (SLCO1B1) using HepaRG (AID 2283530). Particulars: mRNA level, 48 h; actives raise or lower the signal. In short, it runs like this:
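SLCO1B1 transcript levels were quantified by TaqMan qRT-PCR using three housekeeping genes for normalization. This followed 48 h chemical exposure (100 uM top, half-log, 8 points, 0.5% DMSO) of HepaRG liver cells, with gain or loss fitted relative to DMSO.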

Read-out in experiment [10]: sulfotransferase 2A1 (SULT2A1), SULT2A1 (gene 6822)
Briefly: LTEA_HepaRG_SULT2A1: Life Technologies and Expression Analysis (LTEA) Assay for sulfotransferase 2A1 (SULT2A1) using HepaRG (AID 2283531). Particulars: mRNA level, 48 h; actives raise or lower the signal. The procedure, abridged: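 Expression change of SULT2A1, by qRT-PCR with three housekeeping-gene normalization, was scored bidirectionally versus DMSO. Cells: differentiated HepaRG, dosed in duplicate for 48 h across 8 points, highest 100 µM, half-log dilution, 0.5% DMSO.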

Read-out in experiment [11]: Transforming Growth Factor (TGFA), TGFA (gene 7039)
Description: LTEA_HepaRG_TGFA: Life Technologies and Expression Analysis (LTEA) Assay for Transforming Growth Factor (TGFA) using HepaRG (AID 2283532). The note with it: mRNA level, 48 h; actives raise or lower the signal. In short, it runs like this: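 Gene expression of TGFA was quantified by qRT-PCR after human HepaRG cells were treated for 48 h with test chemicals (eight concentrations, highest 100 uM, 0.5% DMSO). Activity in either direction was fitted relative to DMSO.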

Read-out in experiment [12]: Transforming Growth Factor (TGFB1), TGFB1 (gene 7040)
Description: LTEA_HepaRG_TGFB1: Life Technologies and Expression Analysis (LTEA) Assay for Transforming Growth Factor (TGFB1) Transporter using HepaRG (AID 2283533). The note with it: mRNA level, 48 h; actives raise or lower the signal. In short, it runs like this:
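TGFB1 transcript measured by qRT-PCR with normalisation to three housekeeping genes (ACTB, GAPDH, POLR2A); human HepaRG line treated in duplicate for 48 hr with an 8-point series topping at 100 uM, 0.5% DMSO vehicle, bidirectionally fitted.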

Read-out in the next experiment: TIMP1, TIMP1 (gene 7076)
Briefly: LTEA_HepaRG_TIMP1: Life Technologies and Expression Analysis (LTEA) Assay for TIMP1 using HepaRG (AID 2283534). The note with it: mRNA level, 48 h; actives raise or lower the signal. The procedure, abridged:
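Bidirectional change in TIMP1 transcript versus 0.5% DMSO, measured by TaqMan qRT-PCR with three housekeeping genes for normalization. HepaRG human liver cells dosed 48 h in duplicate, top concentration 100 uM with half-log dilutions.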

Read-out in experiment [13]: Tumor necrosis factor receptor 1 (TNFRSF1A), TNFRSF1A (gene 7132)
Description: LTEA_HepaRG_TNFRSF1A: Life Technologies and Expression Analysis (LTEA) Assay for Tumor necrosis factor receptor 1 (TNFRSF1A) using HepaRG (AID 2283535). Particulars: mRNA level, 48 h; actives raise or lower the signal. The procedure, abridged: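 mRNA measured by qRT-PCR (TaqMan, Fluidigm arrays) against ACTB/GAPDH/POLR2A housekeepers after 48 h chemical exposure of HepaRG cells. Top concentration 100 uM, half-log 8-point series, duplicates; vehicle 0.5% DMSO, both fit directions.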

Read-out in experiment [14]: Thyroid Hormone Responsive (THRSP), THRSP (gene 7069)
Briefly: LTEA_HepaRG_THRSP: Life Technologies and Expression Analysis (LTEA) Assay for Thyroid Hormone Responsive (THRSP) using HepaRG (AID 2283536). Particulars: mRNA level, 48 h; actives raise or lower the signal. The procedure, abridged:
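Cell model: human HepaRG, approx. 100,000 cells/well, 0.5% DMSO vehicle. Exposure lasts 48 h; phenobarbital 1 mM serves as induction positive control. Gene expression is measured by qRT-PCR against three endogenous control genes.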

Read-out in experiment [15]: UDP glucuronosyltransferase (UGT1A1), UGT1A1 (gene 54658)
Description: LTEA_HepaRG_UGT1A1: Life Technologies and Expression Analysis (LTEA) Assay for UDP glucuronosyltransferase (UGT1A1) using HepaRG (AID 2283538). The note with it: mRNA level, 48 h; actives raise or lower the signal. The procedure, abridged: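 HepaRG, 48 h chemical exposure (top 100 uM, half-log 8-pt, 0.5% DMSO vehicle), duplicate wells; qRT-PCR (TaqMan, Fluidigm array) for UGT1A1 mRNA, housekeeping-normalized; bidirectional curve fit vs DMSO baseline.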

Read-out in experiment [16]: UDP glucuronosyltransferase (UGT1A6), UGT1A6 (gene 54578)
Briefly: LTEA_HepaRG_UGT1A6: Life Technologies and Expression Analysis (LTEA) Assay for UDP glucuronosyltransferase (UGT1A6) using HepaRG (AID 2283539). Particulars: mRNA level, 48 h; actives raise or lower the signal. In short, it runs like this:
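Expression was quantified by TaqMan qRT-PCR on Fluidigm arrays with ACTB/GAPDH/POLR2A normalization and bidirectional fitting against 0.5% DMSO. HepaRG cells (~100,000/well) were treated in duplicate for 48 h at eight half-log concentrations up to 100 uM in serum-free induction medium.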

Read-out in experiment [17]: X-box binding protein 1 (XBP1), XBP1 (gene 7494)
Description: LTEA_HepaRG_XBP1: Life Technologies and Expression Analysis (LTEA) Assay for X-box binding protein 1 (XBP1) using HepaRG (AID 2283540). The note with it: mRNA level, 48 h; actives raise or lower the signal. In short, it runs like this: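 XBP1 transcript by qRT-PCR (housekeeping-normalized: ACTB, GAPDH, POLR2A) after 48 h chemical treatment of HepaRG cells, 8-point half-log series topping at 100 uM, vehicle 0.5% DMSO. Gain and loss of signal fitted relative to DMSO.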

Experiment [18] can be described thus: LTEA_HepaRG_LDH_cytotoxicity: Cytotoxicity Assessment in the Life Technologies and Expression Analysis (LTEA) Assay (AID 2283563; active = hit-call score of the fitted dose curve at least 0.9, where 1 is the maximum). The procedure, abridged: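 LDH release into culture medium read after 48 h chemical treatment of HepaRG cells. Duplicate wells, eight-point half-log series topping at 100 uM, 0.5% DMSO vehicle and baseline.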
Read-out in experiment [19]: Cellular tumor antigen p53 (Homo sapiens) (UniProt P04637)
Description: LTEA_HepaRG_TP53: Life Technologies and Expression Analysis (LTEA) Assay for Tumor Protein P53 (TP53) using HepaRG (AID 2283537). The note with it: mRNA level, 48 h; actives raise or lower the signal. In short, it runs like this: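 HepaRG, 48 h exposure, top 100 uM, half-log 8-point, 0.5% DMSO vehicle, duplicates. Read: TP53 mRNA by TaqMan qRT-PCR, normalised to ACTB/GAPDH/POLR2A; bidirectional fit vs DMSO.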

Molecules are shown by their SMILES. The source made the active and inactive calls. Rule for the calls, unless noted: active = hit-call score of the fitted dose curve at least 0.9, where 1 is the maximum; inactive = score below 0.9.

Sequence of Signal transducer and activator of transcription 3 (Homo sapiens) (P40763 whole entry, looked up): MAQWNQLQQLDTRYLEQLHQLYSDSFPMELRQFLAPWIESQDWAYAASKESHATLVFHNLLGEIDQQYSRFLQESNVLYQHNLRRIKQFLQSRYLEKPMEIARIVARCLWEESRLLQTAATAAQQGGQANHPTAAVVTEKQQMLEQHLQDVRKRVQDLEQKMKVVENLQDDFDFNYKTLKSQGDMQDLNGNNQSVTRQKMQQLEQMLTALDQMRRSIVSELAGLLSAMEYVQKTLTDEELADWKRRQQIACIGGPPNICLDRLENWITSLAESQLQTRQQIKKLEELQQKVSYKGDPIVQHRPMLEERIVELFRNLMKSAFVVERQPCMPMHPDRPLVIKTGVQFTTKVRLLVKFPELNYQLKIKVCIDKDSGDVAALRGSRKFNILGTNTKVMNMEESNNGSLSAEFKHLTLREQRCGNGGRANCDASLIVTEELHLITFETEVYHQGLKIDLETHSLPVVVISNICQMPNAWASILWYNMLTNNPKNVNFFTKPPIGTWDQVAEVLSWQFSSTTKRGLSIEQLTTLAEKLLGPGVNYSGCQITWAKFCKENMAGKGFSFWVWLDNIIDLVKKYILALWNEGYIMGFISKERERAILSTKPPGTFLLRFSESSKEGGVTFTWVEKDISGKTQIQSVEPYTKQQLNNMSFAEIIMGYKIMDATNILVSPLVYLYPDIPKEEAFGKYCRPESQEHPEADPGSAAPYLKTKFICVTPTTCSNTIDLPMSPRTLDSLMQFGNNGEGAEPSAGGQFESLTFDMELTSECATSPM
Sequence of Nuclear factor erythroid 2-related factor 2 (Homo sapiens) (Q16236 whole entry, looked up): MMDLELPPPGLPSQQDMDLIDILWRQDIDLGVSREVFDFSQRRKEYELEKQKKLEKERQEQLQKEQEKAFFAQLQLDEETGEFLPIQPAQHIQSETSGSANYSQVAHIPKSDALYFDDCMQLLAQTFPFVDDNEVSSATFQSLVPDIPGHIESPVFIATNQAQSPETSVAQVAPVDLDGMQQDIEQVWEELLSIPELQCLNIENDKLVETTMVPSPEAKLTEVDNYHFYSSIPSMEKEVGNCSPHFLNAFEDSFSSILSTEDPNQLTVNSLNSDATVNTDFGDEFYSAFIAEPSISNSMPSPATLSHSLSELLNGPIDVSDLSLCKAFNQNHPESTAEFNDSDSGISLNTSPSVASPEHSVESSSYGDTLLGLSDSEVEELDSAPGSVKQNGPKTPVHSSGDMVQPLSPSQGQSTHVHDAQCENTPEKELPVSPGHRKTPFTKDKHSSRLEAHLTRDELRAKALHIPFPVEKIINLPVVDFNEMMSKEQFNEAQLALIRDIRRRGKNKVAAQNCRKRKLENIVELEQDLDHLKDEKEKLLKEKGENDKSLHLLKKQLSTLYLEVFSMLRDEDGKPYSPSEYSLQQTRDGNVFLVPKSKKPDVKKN
Sequence of Cellular tumor antigen p53 (Homo sapiens) (P04637 whole entry, looked up): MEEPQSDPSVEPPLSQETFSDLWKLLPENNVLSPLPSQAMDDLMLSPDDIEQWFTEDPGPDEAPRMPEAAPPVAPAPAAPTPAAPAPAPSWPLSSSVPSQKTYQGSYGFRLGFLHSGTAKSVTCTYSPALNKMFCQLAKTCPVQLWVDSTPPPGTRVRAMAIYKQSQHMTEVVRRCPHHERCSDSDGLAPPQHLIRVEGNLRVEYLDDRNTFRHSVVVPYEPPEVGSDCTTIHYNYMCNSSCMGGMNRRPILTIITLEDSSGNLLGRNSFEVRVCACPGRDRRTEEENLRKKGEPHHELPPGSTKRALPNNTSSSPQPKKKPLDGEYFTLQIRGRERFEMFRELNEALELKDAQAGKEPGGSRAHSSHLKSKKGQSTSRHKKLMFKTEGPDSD

For orientation: AC50 means the midpoint of the concentration-response curve, whichever way the signal moves. For `CCCCOC(=O)[C@@H](C)Oc1ccc(Oc2ccc(C#N)cc2F)cc1`, the result in experiment [1], in experiment [2], in [3], in experiment [5], in experiment [6] and in experiment [7] was inactive. Also, the outcome is “inactive” in [8]; “inactive” in experiment [9]; “inactive” in experiment [10]; “inactive” in experiment [11]; “inactive” in experiment [12]; “inactive” in the experiment with TIMP1, TIMP1 (gene 7076). For the same compound, the result in experiment [13], in [14], in experiment [16], in experiment [17] and in experiment [18] was inactive. Moreover, the AC50 in experiment [4] and in [15] was 49.8 µM (active) each time.
With `CCOP(=S)(Oc1cnc(C(C)(C)C)nc1)OC(C)C` (stereo not drawn), the outcome in experiment [1], in experiment [2], in [3], in experiment [5], in experiment [6] and in experiment [7] was inactive. The outcome is “inactive” in experiment [8]; “inactive” in experiment [9]; “inactive” in experiment [10]; “inactive” in [11]; “inactive” in experiment [12]; “inactive” in the experiment with TIMP1, TIMP1 (gene 7076). The call in experiment [13], in experiment [19], in experiment [15], in experiment [16] and in [18] was inactive. Besides, the concentration at half-maximal activity (AC50) was 1.35 µM (active) in experiment [4], 68.5 µM (active) in experiment [14] and 50 µM (active) in experiment [17].
In the case of `CCOC(=O)COc1cc(-c2nn(C)c(OC(F)F)c2Cl)c(F)cc1Cl`, the call in experiment [1], in experiment [2], in experiment [3], in experiment [4], in [5] and in experiment [6] was inactive. For the same compound, the result in experiment [7], in experiment [8], in experiment [9], in experiment [10], in [11] and in experiment [12] was inactive. The outcome in the experiment with TIMP1, TIMP1 (gene 7076) is “inactive”; in experiment [13], “inactive”; in experiment [14], “inactive”; in experiment [16] it was “inactive”; in [17] it was “inactive”; in [18], “inactive”. Besides, the half-maximal activity concentration (AC50) in [15] is 50 µM (active).

Values taken from PubChem BioAssay (EPA / NIEHS).
